Screens: PubChem, National Center for Advancing Translational Sciences (NCATS)
Sampled rows, rich in hits. Any-hit rate of the full collection: about 2.5%.
Cruzain inh Det = cruzain (T. cruzi) inhibition with detergent. 200,000 compounds, 0.43% hits. AID 1478. Potency, µM, without a hit: max response, negative = inhibition, actives largely listed as inhibitors. purified cruzain, Z-FR-AMC fluorescence, 0.01% Triton. P25779;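 also: plate controls were neutral wells for no effect and buffer without enzyme for full effect; nearly all actives have a fitted effect of over 40% in size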
Target sequence (P25779 123-467 limits assumed): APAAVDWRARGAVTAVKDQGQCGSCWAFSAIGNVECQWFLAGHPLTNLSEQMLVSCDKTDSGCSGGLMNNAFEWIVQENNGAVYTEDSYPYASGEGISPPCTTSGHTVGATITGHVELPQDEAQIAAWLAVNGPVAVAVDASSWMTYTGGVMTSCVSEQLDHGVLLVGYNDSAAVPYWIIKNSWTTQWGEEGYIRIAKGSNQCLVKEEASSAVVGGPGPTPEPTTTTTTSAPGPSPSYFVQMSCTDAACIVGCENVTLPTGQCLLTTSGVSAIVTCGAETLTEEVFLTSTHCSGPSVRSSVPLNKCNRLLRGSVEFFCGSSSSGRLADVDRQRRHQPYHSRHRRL
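Steps: dispense cruzain (1.5 nM final) in acetate buffer pH 5.5 with DTT and 0.01% Triton X-100; pin-transfer compounds; incubate 15 min RT; add Z-FR-AMC (2 uM final); read fluorescence every 30 s, using the 60 s intensity change.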
Cruzain inh noDet = cruzain (T. cruzi) inhibition without detergent; P25779; purified cruzain, Z-FR-AMC fluorescence, no detergent; Potency, µM, for inactives: max response, negative = inhibition, most hits filed as inhibitors; 200,000 compounds, 2.3% hits; AID 1476;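 also: plate controls were enzyme without inhibitor for no effect and buffer without enzyme for full effect; nearly all actives have a fitted effect of over 40% in size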
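Detergent-free condition (0.00005% Triton X-100) in acetate buffer pH 5.5 with DTT. 1.5 nM enzyme and compound were pre-mixed 15 min, then 2 uM Z-FR-AMC substrate added; reaction progress from fluorescence change between first and third reads (60 s).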
Numbers without * were called inactive. Calls follow the shape of the dose curve; as a rule, active = well fitted curve in the direction sought with a large enough effect; inconclusive = small, poorly fitted or top-dose-only effect, or another doubt; inactive = no such curve, though single readings can be large; an effect the other way counts as inactive or inconclusive. Potency is read from the fitted curve at half-maximal effect.

How did O=C(NCc1ccccc1Br)c1cnc2sc(N3CCCCCC3)nn2c1=O do in these assays?
Cruzain inh Det: -2%; Cruzain inh noDet: 5%

How did COc1ccc(Cl)cc1C(=O)NCC(c1ccc(N(C)C)cc1)N1CCCC1 (stereo unspecified) do in these assays?
Cruzain inh Det: 7%; Cruzain inh noDet: 17%

How did O=C1N(Cc2ccccc2Cl)c2ccccc2C1(O)c1c[nH]c2ccccc12 (stereo unspecified) do in these assays?
Cruzain inh Det: -13%; Cruzain inh noDet: inconclusive

Results for COc1ccc(/C=C/c2nnc(NC(=O)COc3cccc(C)c3)s2)cc1 ?
Cruzain inh Det: 2%; Cruzain inh noDet: 13µM*

Results for CCCCN1C(=O)/C(=C/C=C2\N(C)c3ccccc3C2(C)C)SC1=S ?
Cruzain inh Det: -2%; Cruzain inh noDet: 32µM*

What do the screens show for `CCOc1ccc(-c2nnc(SCC(=O)Nc3ccc(C)cc3Cl)o2)cc1`?
Cruzain inh Det: 28µM*; Cruzain inh noDet: inconclusive

What do the screens show for `COc1ccc(CC(=O)Nc2cc3oc4ccccc4c3cc2OC)cc1`?
Cruzain inh Det: -5%; Cruzain inh noDet: 12%

How did COc1cccc(NC(=O)CN2C(=O)C3(SCC(=O)N3c3cc(C)cc(C)c3)c3ccccc32)c1 (stereo unspecified) do in these assays?
Cruzain inh Det: -8%; Cruzain inh noDet: inconclusive

How did O=C(Cn1c(=O)oc2cc(S(=O)(=O)N3CCCC3)ccc21)NC1CCCc2ccccc21 (stereo unspecified) do in these assays?
Cruzain inh Det: -11%; Cruzain inh noDet: 25µM*

What do the screens show for `O=C(c1ccccc1)N1CCc2cc(CNS(=O)(=O)c3ccccc3Cl)ccc21`?
Cruzain inh Det: 1%; Cruzain inh noDet: -6%

Results for O=C(NC1CC(=O)N(c2cccc(F)c2)C1)c1ccc(S(=O)(=O)N2CCCC2)cc1 (stereo unspecified) ?
Cruzain inh Det: -3%; Cruzain inh noDet: -3%

How did CN1CCC[C@@H]1c1cccnc1.O=C(O)c1ccccc1O.O=C([OH2+])c1ccccc1O.O=C([OH2+])c1ccccc1O.[Mn] do in these assays?
Cruzain inh Det: 1%; Cruzain inh noDet: -1%

Results for Oc1ccccc1C1Nc2cccc3cccc(c23)N1 ?
Cruzain inh Det: -10%; Cruzain inh noDet: -19%

Results for Cc1nc(NC(=O)CC(C)C)sc1-c1csc(Nc2ccc(Cl)cc2)n1 ?
Cruzain inh Det: 2%; Cruzain inh noDet: 13µM*

How did c1cncc(-c2nnc(SCc3nc4ccccc4[nH]3)o2)c1 do in these assays?
Cruzain inh Det: -2%; Cruzain inh noDet: inconclusive

How did Cc1ccc(S(=O)(=O)N(C(=O)c2ccncc2)c2ccc3oc4c(c3c2)CCCC4)cc1[N+](=O)[O-] do in these assays?
Cruzain inh Det: 1%; Cruzain inh noDet: 13µM*

Results for Cc1ccc(NC(=O)c2ccc3c(c2)NC(=O)c2ccccc2S3)cc1 ?
Cruzain inh Det: 0%; Cruzain inh noDet: 6%

What do the screens show for `CCOc1cc(/C=N/Nc2nc(-c3cccc(S(=O)(=O)N4CCCC4)c3)cs2)ccc1O`?
Cruzain inh Det: -12%; Cruzain inh noDet: 16µM*

What do the screens show for `c1ccc(C2CC(c3ccccc3)n3c(nc4ccccc43)N2)cc1` (stereo unspecified)?
Cruzain inh Det: 1%; Cruzain inh noDet: 13µM*

Results for CCn1cc(C(=O)NCCCOC(C)C)c(=O)c2cc(S(=O)(=O)N3CCc4ccccc4C3)ccc21 ?
Cruzain inh Det: 4%; Cruzain inh noDet: 16%

How did Nc1nonc1-c1nc2ccccc2n1Cc1ccccc1 do in these assays?
Cruzain inh Det: -7%; Cruzain inh noDet: -15%

How did CCN(CC)c1ccc(C=C(c2nnnn2-c2ccc(C)cc2)c2nnnn2-c2ccc(C)cc2)cc1 do in these assays?
Cruzain inh Det: -5%; Cruzain inh noDet: 32µM*

How did Cc1ccc(C)c(NC(=O)c2cc(S(=O)(=O)N3CCc4ccccc4C3)ccc2F)c1 do in these assays?
Cruzain inh Det: 2%; Cruzain inh noDet: -3%

What do the screens show for `O=c1ccc2cc(OC3OC(CO)C(O)C(O)C3O)c(O)cc2o1` (stereo unspecified)?
Cruzain inh Det: 7.9µM*; Cruzain inh noDet: 13µM*

How did CCOc1ccc(CNC(=O)C2CCN(S(=O)(=O)c3cn(C)cn3)CC2)cc1 do in these assays?
Cruzain inh Det: 1%; Cruzain inh noDet: -11%

How did O=C(Nc1ccc(N2CCOCC2)cc1)c1cc2ccccc2o1 do in these assays?
Cruzain inh Det: 0%; Cruzain inh noDet: -18%

Results for O=c1c2ccccc2nnn1CSc1nnc(-c2cccs2)n1Cc1ccccc1 ?
Cruzain inh Det: -2%; Cruzain inh noDet: -12%

How did Cc1ccc(CNC(=O)c2ccc3c(c2)c(C)c(C)n3Cc2ccc(Cl)cc2)o1 do in these assays?
Cruzain inh Det: -1%; Cruzain inh noDet: inconclusive

What do the screens show for `O=c1cc(-c2ccccc2)oc2cc(O[C@@H]3O[C@H](CO)[C@@H](O)[C@H](O)[C@H]3O)c(O)c(O)c12`?
Cruzain inh Det: -3%; Cruzain inh noDet: 7%

What do the screens show for `Cc1nn(CCC(=O)Nc2ccc(Cl)cc2)c(C)c1S(=O)(=O)N1CCCCC1`?
Cruzain inh Det: -3%; Cruzain inh noDet: inconclusive

How did N#CC1=C(N)Oc2c(ccc3ccccc23)C1c1cccs1 (stereo unspecified) do in these assays?
Cruzain inh Det: -10%; Cruzain inh noDet: inconclusive

What do the screens show for `O=C(Nc1ccc(Br)cn1)c1cccc(-c2cc3ccccc3oc2=O)c1`?
Cruzain inh Det: -12%; Cruzain inh noDet: inconclusive

What do the screens show for `O=S(=O)(NCCNC/C=C/c1ccc(Br)cc1)c1cccc2cnccc12`?
Cruzain inh Det: -9%; Cruzain inh noDet: -7%

What do the screens show for `Cc1csc2nc(COC(=O)c3ccc(NC(=O)c4ccccc4Br)cc3)cc(=O)n12`?
Cruzain inh Det: -4%; Cruzain inh noDet: -22%

How did Cc1ccc(C(=O)NC(=S)N2CCN(c3ccc([N+](=O)[O-])cc3)CC2)cc1 do in these assays?
Cruzain inh Det: -8%; Cruzain inh noDet: 14%

What do the screens show for `Cc1ccc(OCC(=O)Nc2c(C(=O)c3ccc(Cl)cc3)oc3ccccc23)cc1C`?
Cruzain inh Det: 1%; Cruzain inh noDet: 1%

Results for O=C(O)[C@H]1C2c3ccccc3C(c3ccccc32)[C@@H]1C(=O)NCC1CC1 ?
Cruzain inh Det: -3%; Cruzain inh noDet: -3%

What do the screens show for `O=C(O)COCCN1CCN([C@@H](c2ccccc2)c2ccc(Cl)cc2)CC1`?
Cruzain inh Det: 4%; Cruzain inh noDet: 1%

Results for Cc1ccc(-c2nc3ccccc3[nH]2)cc1NC(=O)c1sc2cc(Cl)ccc2c1Cl ?
Cruzain inh Det: -3%; Cruzain inh noDet: 7.9µM*

How did Cc1c(Cl)cccc1NS(=O)(=O)c1ccc(-c2cnc(C3CC3)o2)cc1 do in these assays?
Cruzain inh Det: -7%; Cruzain inh noDet: 12%

What do the screens show for `COC(=O)CSc1nnc(-c2ccccc2OC)n1-c1ccc(C)cc1`?
Cruzain inh Det: 2%; Cruzain inh noDet: -20%

How did O=C(Nc1ccc(N2CCCC2)cc1)c1ccccc1F do in these assays?
Cruzain inh Det: -10%; Cruzain inh noDet: 20µM*

What do the screens show for `Cn1c(N)c(C(=O)COC(=O)c2cc(-c3ccccc3)nc3ccccc23)c(=O)n(Cc2ccccc2)c1=O`?
Cruzain inh Det: 0%; Cruzain inh noDet: 13µM*

How did COc1ccccc1CNC(=O)CC(c1ccc(OC)c(OC)c1)N1Cc2ccccc2C1=O (stereo unspecified) do in these assays?
Cruzain inh Det: -3%; Cruzain inh noDet: -10%
